High-throughput results (PubChem BioAssay)
MLL AF4-AF9 inh – MLL-AF4/AF9 protein interaction inhibition. P42568. AlphaScreen, biotin-AF4 peptide binding to FLAG-AF9. inhibition, % at 10 µM. hit rate 0.47% among 350,000. AID 651704;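 active means every replicate reaching a set inhibition limit, whatever the replicate mean, cut at about 25% in these data; inconclusive means mean inhibition reaches that limit but some replicates miss it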;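 further: 0% = plate neutral control median and 100% = total signal loss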
dFosB act – activators of mouse delta FosB homodimer | purified delta FosB, TAMRA-CDK5 oligo fluorescence polarization; percent of positive-control signal above neutral wells | activation, % at 25 µM | hit rate 0.99% among 340,000 | AID 493131;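 active means mean activation above about 17%, with every replicate also reaching it, limit read from the data, passing the limit was not always enough; inconclusive means only one of the two conditions met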
DENV2 CPE rescue – inhibitors of DENV2 cytopathic effect | DENV2-infected cells, cytopathic effect rescue, plate reader | CPE inhibition, % at 9.99 µM | hit rate 1.7% among 350,000; in the data active means CPE inhibition above about 20%, passing the limit was not always enough; inconclusive means no clear call, values can overlap the other calls; tested in BHK-21 cells;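 further: 0% = median of neutral control wells and 100% = median of positive control wells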
RAD54 inh – RAD54 (human) branch migration inhibition | RAD54 Holliday junction branch migration, FAM/BHQ fluorescence | hit rate 0.14% among 360,000 | inhibition, % at 10.4 µM | Q92698;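 active means mean normalized replicate activity at least 40 and at least half of replicates scoring 40 or more; inconclusive means only one of the two criteria met; inactive means mean below 40 and under half of replicates reaching 40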;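 further: 0% = median of neutral control wells and 100% = median of positive control wells; inhibitors cause a drop in the FAM fluorescence signal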
Target sequence (Q92698 whole entry, looked up): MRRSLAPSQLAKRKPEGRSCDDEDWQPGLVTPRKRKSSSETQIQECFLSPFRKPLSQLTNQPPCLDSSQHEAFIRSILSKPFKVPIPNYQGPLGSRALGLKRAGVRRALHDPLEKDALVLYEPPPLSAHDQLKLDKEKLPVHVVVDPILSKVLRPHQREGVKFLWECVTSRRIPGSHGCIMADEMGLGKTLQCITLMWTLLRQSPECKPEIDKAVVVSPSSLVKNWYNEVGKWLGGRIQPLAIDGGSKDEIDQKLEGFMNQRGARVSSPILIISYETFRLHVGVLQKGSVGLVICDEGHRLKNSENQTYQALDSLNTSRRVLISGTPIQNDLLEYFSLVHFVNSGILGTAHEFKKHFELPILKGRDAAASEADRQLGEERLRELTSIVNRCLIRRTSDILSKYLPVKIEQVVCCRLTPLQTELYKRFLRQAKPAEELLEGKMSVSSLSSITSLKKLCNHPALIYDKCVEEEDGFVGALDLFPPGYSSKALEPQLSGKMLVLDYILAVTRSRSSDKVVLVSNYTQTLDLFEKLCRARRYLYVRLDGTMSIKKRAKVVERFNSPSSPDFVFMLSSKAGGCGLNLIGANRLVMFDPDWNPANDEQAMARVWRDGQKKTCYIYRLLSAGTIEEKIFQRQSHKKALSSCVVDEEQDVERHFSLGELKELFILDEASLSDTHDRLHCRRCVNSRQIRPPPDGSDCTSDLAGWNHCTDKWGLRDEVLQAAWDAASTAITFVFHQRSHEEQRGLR
RAD52 inh – RAD52 (human) annealing inhibition; AID 651710; inhibition, % at 18.7 µM; P43351; recombinant RAD52 DNA annealing, FRET fluorescence; hit rate 0.46% among 360,000;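 active means every replicate showing at least 50% inhibition; inconclusive means mean inhibition at least 50% but not in every replicate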
INS-1E GSIS act – GLuc luminescence reporter in INS-1E cells, primary screen for activators of glucose-dependent secretion of insulin; INS-1E GLuc reporter insulin secretion, 2-3 h; activation, % at 16.6 µM; hit rate 0.61% among 370,000;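 active means lowest replicate activation of at least 40%, so every replicate reaches that level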;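 further: 0% = median of neutral control wells and 100% = median of IBMX positive control wells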
An asterisk follows results filed as active; ? = inconclusive; · = not tested or not shown; ! = a repeat was not active. This is a sample that favours compounds with a hit; in the whole collection about 3.1% have one here.

SMILES	MLL AF4-AF9 inh	dFosB act	DENV2 CPE rescue	RAD54 inh	RAD52 inh	INS-1E GSIS act
COc1ccc(-c2ccc(-c3noc(-c4ccco4)n3)c(OC)n2)cc1	·	7.5	·	-0.4	·	55.4*
Nc1nc(Nc2cccc(F)c2)nc(NCc2ccco2)c1[N+](=O)[O-]	0.0	22.8*	1.7	28.9	-18.9	4.8
C/C(=N\NC(=O)CSCc1ccccc1Cl)c1cc(O)ccc1O	25.5*	-2.6	·	·	-9.5	-1.1
OCC[C@H]1C[C@@H](O)[C@H](O)[C@@]2(CCCO2)O1	1.9	-5.7	59.0*	5.0	-7.1	-13.0
CO[C@@H]1CN(C)C(=O)c2ccc(NC(=O)C3CCC3)cc2OC[C@H](C)NC[C@@H]1C	-1.3	·	34.3*	2.7	0.5	7.0
O=S(=O)(c1ccc(F)cc1)N1CC[C@@H]2[C@@H](CO)Nc3ccc(-c4ccc(F)cc4)cc3[C@@H]21	·	·	51.1*	7.7	·	-10.3
C[C@H](CO)N1C[C@H](C)[C@@H](CN(C)S(=O)(=O)c2ccccc2)Oc2ccc(NS(C)(=O)=O)cc2CC1=O	-2.7	·	-9.0	-4.7	-15.4	4.0
Cc1cccc(-c2nc(NCCN(C)C)c3ccccc3n2)c1	5.0	·	15.5	38.0	16.1	32.6
CN1[C@@H]2c3ccc(C4=CCCC4)c(=O)n3C[C@H]1[C@H](CO)[C@H]2C(=O)NC1Cc2ccccc2C1	1.5	·	-1.9	2.6	-17.5	2.5
COc1ccc(NC(=O)N(C)C[C@H]2Oc3c(NC(=O)c4ccncc4)cccc3C(=O)N([C@@H](C)CO)C[C@@H]2C)cc1	-2.7	·	1.3	6.1	9.0	11.8
CCOc1cc(C2C3=C(CC(C)(C)CC3=O)N(CCOC)C3=C2C(=O)CC(C)(C)C3)ccc1OC	-4.2	-5.7	3.8	-11.0	-12.0	-10.0
O=C(NNC(=O)c1cc(-c2ccc(Cl)c(Cl)c2)nc2ccccc12)Nc1ccccc1	·	5.0	·	·	·	·
CCn1c(=O)[nH]c(=O)c2c(N)c(C(=O)c3cc(F)ccc3F)sc21	1.8	-7.7	1.7	-0.9	-15.6	55.5*
COc1ccc(S(=O)(=O)N(C)C[C@H]2OCc3cnnn3CCCC(=O)N([C@@H](C)CO)C[C@H]2C)cc1	1.8	·	63.9*!	0.7	0.7	6.2
CC(=O)N1[C@H](CO)[C@H](c2ccc(C3=CCCCC3)cc2)[C@@H]1CNC(=O)CN(C)C	5.4	·	-10.3	2.7	4.6	10.7
O=C(C[C@H]1CC[C@@H]2[C@H](COC[C@H](O)CN2CC2CCCCC2)O1)NCC1CC1	-2.6	·	29.5*	2.7	2.3	-10.3
Cc1c(C(=O)Nc2ccc(S(=O)(=O)N(C)C3CCN(C)CC3)cc2)oc2ccccc12	10.7	-43.6	-10.4	5.5	30.2	17.8
C[C@@H]1CN([C@@H](C)CO)C(=O)c2cc(C#CC3(O)CCCC3)cnc2O[C@H]1CN(C)C(=O)C1CCOCC1	-2.2	·	0.1	-3.4	-6.8	5.0
CCOc1ccc(C(=O)NN2CCOCC2)cc1	-9.2	-1.6	153.5*	-4.2	0.8	11.2
O=C(Cc1ccccn1)N1CC2(C1)[C@@H](c1ccccc1)[C@@H](CO)N2C(=O)c1ccncc1	-6.7	·	5.4	·	-174.4	0.4
c1cc2cc(-c3c(-c4ccc5c(c4)OCO5)noc3-c3ccsc3)ccc2[nH]1	-1.4	-3.2	120.0*	-11.3	-14.6	-14.8
Cc1noc(C)c1S(=O)(=O)Nc1ccc2c(c1)CC(=O)N([C@@H](C)CO)C[C@@H](C)[C@H](CN(C)C(=O)NC1CCCCC1)O2	-1.7	·	22.4*	2.8	-9.7	16.9
Cc1cccc(Nc2nc(NCc3ccco3)nc(N)c2[N+](=O)[O-])c1	-10.1	5.3	8.4	-16.8	-8.9	12.1
COc1ccc(COC[C@]23NC(=O)N[C@H](c4ccccc4O2)[C@H]3CO)cc1	25.6*	·	-10.2	-2.0	9.8	·
C[C@@H]1CN([C@@H](C)CO)C(=O)Cc2cc(NS(=O)(=O)c3ccccc3)ccc2O[C@H]1CN(C)Cc1ccc(C(F)(F)F)cc1	-4.1	·	3.2	-2.9	9.2	-24.0
SMILES	MLL AF4-AF9 inh	dFosB act	DENV2 CPE rescue	RAD54 inh	RAD52 inh	INS-1E GSIS act
Oc1ccc(CN2CCN(Cc3ccccc3)CC2)c2cccnc12	·	-8.5	·	-9.4	·	·
CCCNC(=O)NC[C@H]1[C@@H](c2ccc(C3=CCCC3)cc2)[C@H](CO)N1C(C)=O	·	·	?	6.9	·	-5.8
O=S(=O)(c1ccccc1F)N1[C@@H]2CNC[C@H]1C2c1ccc(/C=C/c2ccccc2)cc1 (stereo partly specified)	7.4	·	?	·	51.9*!	-5.5
C[C@@H]1CN([C@H](C)CO)C(=O)c2cc(NC(=O)Nc3ccccc3)ccc2O[C@@H](C)CCCCO[C@H]1CN(C)Cc1ccc2c(c1)OCO2	18.9	·	-3.6	-11.3	61.4*	-32.5
O=C1CCN(Cc2ccccc2)CCN1[C@H](COc1ccccc1)c1ccccc1	6.4	-3.7	-4.8	-1.2	-35.9	-28.9
CC(=O)N(C)C[C@@H]1Oc2ncc(-c3cccnc3)cc2C(=O)N([C@@H](C)CO)C[C@@H]1C	-3.4	·	1.4	4.4	7.1	9.1
Cc1nnc(NC(=O)CSc2nnc(CC(=O)Nc3ccccc3F)n2C)s1	53.4*	-0.3	1.4	-9.6	-0.9	17.6
N#Cc1ccc(-c2ccc(C3[C@H]4CNC[C@@H]3N4S(=O)(=O)c3ccc(-c4ccccc4)cc3)cc2)cc1 (stereo partly specified)	0.3	·	7.1	·	82.3*	12.3
CCCCc1c(-c2ccccc2OC)ncn1C(C)c1ccccc1 (stereo unspecified)	11.8	·	-8.8	·	-19.7	91.8*
CCN(CC(=O)Nc1c(F)cccc1F)C(=O)/C=C/c1ccc2c(c1)OCO2	1.6	-1.7	84.3*	-8.0	0.5	1.4
c1ccc(Nc2cccc(Nc3ccccc3)c2)cc1	·	1.9	·	·	·	-34.9
CCC(=O)Nc1ccc2c(c1)OC[C@H](C)NC[C@H](C)[C@H](OC)CN(C)C2=O	-0.4	·	20.8*	-2.3	-7.1	10.1
COc1ccc2c3c([nH]c2c1)[C@H](CO)N(Cc1ccccc1Cl)CC31CN(C(C)=O)C1	-0.8	·	0.3	·	-30.6	-3.1
CCOC(=O)c1cnc2ccc(Cl)cc2c1Nc1ccc(S(=O)(=O)Nc2ncccn2)cc1	·	-7.7	·	-11.6	·	40.1*
Cc1ccc(S(=O)(=O)N2C3CCCCC3O[C@H]2CC(=O)c2cccs2)cc1 (stereo partly specified)	·	·	47.7*	·	-12.1	-6.5
